Some test systems named below: HCT-15 colon; HT29 colon; SNB-75 CNS; SNB-19 CNS; U251 CNS; PC-3 prostate; SK-MEL-5 melanoma; UACC-62 melanoma; LOX IMVI melanoma; SK-MEL-28 melanoma.
Common to all, as to test: NCI-60 one-dose screen, 48 h (100 = growth as untreated, 0 = no growth, -100 = all killed)
What all share (conditions): 10 µM unless noted

Molecules are shown by their SMILES. Compounds without any hit were thinned out: in the full panel of roughly 83,000, 20% have a hit.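 A percent growth of 40 corresponds to 60% growth inhibition; 0 means no net growth; -100 means all cells died. Active threshold: below 10.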 Unmarked numbers belong to inactive results. Activity calls are given as the source filed them.

Consider `CC1CCc2cc(F)cc3c(=O)c(C(=O)O)cn1c23` (stereo not given), for which the growth in the assay with HCT-15 colon is 105%; in the assay with HT29 colon, 116%; in the assay with SNB-75 CNS, 109%; in the assay on SNB-19 CNS, 93.1%; with U251 CNS it was 101%; in the assay with PC-3 prostate, 96.6%. Moreover, the growth in the assay on SK-MEL-5 melanoma was 102%; in the assay with UACC-62 melanoma, 92.8%; in the assay with LOX IMVI melanoma, 69.1%; with SK-MEL-28 melanoma it was 120%.

`C=C1C(=O)O[C@H]2[C@H]1CC/C(CNC(=O)/C1=C/CC[C@@]3(C)O[C@H]3[C@H]3OC(=O)C(=C)[C@@H]3CC1)=C\CC[C@@]1(C)O[C@@H]21`: the growth in the assay with HCT-15 colon was 93.7%; in the assay on HT29 colon, 95.4%; with SNB-75 CNS, 86.3%; in the assay on SNB-19 CNS, 97.6%; with U251 CNS, 94.2%; with PC-3 prostate it was 99%. For the same compound, the growth in the assay on SK-MEL-5 melanoma was 97.2%; in the assay with UACC-62 melanoma it was 85.1%; in the assay with LOX IMVI melanoma, 88.2%; in the assay on SK-MEL-28 melanoma it was 96.2%.

`CC(CN(C)C)CN1c2ccccc2CCc2ccccc21` (stereo not given): the growth was 89.9% in the assay with HCT-15 colon; 56.7% in the assay with HT29 colon; 66.9% in the assay with SNB-75 CNS; 96.8% in the assay with SNB-19 CNS; 85.6% in the assay on U251 CNS; 66.7% in the assay with PC-3 prostate. Further, the growth was 77.9% in the assay on SK-MEL-5 melanoma, 77.1% in the assay with UACC-62 melanoma, 74.5% in the assay with LOX IMVI melanoma and 84.9% in the assay on SK-MEL-28 melanoma.

In the case of `O=C(NCCNc1nccc(-c2c(-c3cccc(O)c3)nc3sccn23)n1)c1cccc(C(F)(F)F)c1`, the growth is 87.8% with HCT-15 colon; 81.1% with HT29 colon; 73.8% with SNB-75 CNS; 116% in the assay with SNB-19 CNS; 84.8% in the assay with U251 CNS; 67.3% with PC-3 prostate. For the same compound, the growth in the assay on SK-MEL-5 melanoma is 52.6%; in the assay with UACC-62 melanoma it was 3.21% (active); with LOX IMVI melanoma it was 53.4%; in the assay on SK-MEL-28 melanoma, 38.5%.

For the compound `c1ccc2c(c1)Oc1cccnc1-n1nccc1-2`, the growth is 108% in the assay on HCT-15 colon; 99.7% in the assay on HT29 colon; 88.8% in the assay with SNB-75 CNS; 103% with SNB-19 CNS; 100% in the assay with U251 CNS; 89.7% with PC-3 prostate. For the same compound, the growth is 95.7% in the assay with SK-MEL-5 melanoma, 84.7% in the assay with UACC-62 melanoma, 96.3% with LOX IMVI melanoma and 102% with SK-MEL-28 melanoma.

Regarding `CC(=O)Cc1cccnc1`, the growth in the assay with HCT-15 colon was 107%; in the assay on HT29 colon, 106%; with SNB-75 CNS, 104%; with SNB-19 CNS it was 98.8%; in the assay on U251 CNS, 98.6%; in the assay with PC-3 prostate it was 94.3%. Further, the growth in the assay on SK-MEL-5 melanoma was 101%; in the assay with UACC-62 melanoma, 95.6%; in the assay with LOX IMVI melanoma, 99.9%; in the assay with SK-MEL-28 melanoma it was 113%.

With `O=C(Nc1ccc(-n2ccc3c(NC(=O)c4ccccc4)nccc32)cc1)Nc1cccc(C(F)(F)F)c1`, the growth in the assay on HCT-15 colon was 19.7%; in the assay with HT29 colon, -0.934% (active); with SNB-75 CNS, 74.3%; in the assay with SNB-19 CNS, 65.8%; in the assay with U251 CNS, 32.3%; with PC-3 prostate it was 13.6%. Also, the growth in the assay on SK-MEL-5 melanoma is 53.6%; in the assay with UACC-62 melanoma, 78.6%; with LOX IMVI melanoma, 26.6%; with SK-MEL-28 melanoma, 60.3%.

As to `COc1ccc(-c2nnc(NC(=O)CN3CCN(c4cc5c(cc4F)c(=O)c(C(=O)O)cn5C4CC4)CC3)s2)cc1OC`, the growth in the assay on HCT-15 colon was 103%; with HT29 colon, 95.8%; with SNB-75 CNS, 90.8%; with SNB-19 CNS, 96.2%; in the assay with U251 CNS, 99.7%; with PC-3 prostate, 95.6%. The growth in the assay with SK-MEL-5 melanoma is 99.1%; in the assay with UACC-62 melanoma, 91.9%; with LOX IMVI melanoma, 74.3%; in the assay on SK-MEL-28 melanoma, 107%.

As to `CCNc1ncnc2n[nH]nc12`, the growth was 98.4% in the assay with HCT-15 colon; 100% in the assay on HT29 colon; 94.8% in the assay on SNB-75 CNS; 96.4% with SNB-19 CNS; 95.3% in the assay with U251 CNS; 82.3% in the assay on PC-3 prostate. Moreover, the growth in the assay with SK-MEL-5 melanoma was 98.7%; in the assay with UACC-62 melanoma, 99.3%; in the assay with LOX IMVI melanoma, 102%; in the assay with SK-MEL-28 melanoma it was 107%.

For `O=C(NCCNc1nccc(-c2c(-c3cccc(O)c3)nc3sccn23)n1)c1ccc(N2CCOCC2)c(C(F)(F)F)c1`, the growth is 80.1% in the assay on HCT-15 colon; 68.6% in the assay on HT29 colon; 58% in the assay on SNB-75 CNS; 107% with SNB-19 CNS; 82% in the assay on U251 CNS; 56.6% in the assay on PC-3 prostate. Moreover, the growth with SK-MEL-5 melanoma was 40%; in the assay with UACC-62 melanoma, 5.88% (active); in the assay with LOX IMVI melanoma, 42.2%; in the assay on SK-MEL-28 melanoma, 42.8%.

Consider `C=C1C(=O)O[C@H]2[C@H]1CC/C(COC(=O)OC/C1=C/CC[C@@]3(C)O[C@H]3[C@H]3OC(=O)[C@@H](CN(C)C)[C@@H]3CC1)=C\CC[C@@]1(C)O[C@@H]21`, for which the growth in the assay on HCT-15 colon is 1.8% (active); in the assay on HT29 colon it was -8% (active); in the assay with SNB-75 CNS, 91%; with SNB-19 CNS, 80.3%; with U251 CNS, 60.6%; in the assay on PC-3 prostate, 72.7%. In addition, the growth with SK-MEL-5 melanoma is 46.9%; in the assay on UACC-62 melanoma, -28.1% (active); in the assay with LOX IMVI melanoma it was -72.3% (active); in the assay on SK-MEL-28 melanoma it was -18.3% (active).

With `O=C(Nc1ccc(-n2ccc3c(NC(=O)c4ccccc4)nccc32)cc1)Nc1ccc(Cl)c(Cl)c1`, the growth was -50.8% (active) with HCT-15 colon; -42.8% (active) in the assay on HT29 colon; -7.26% (active) with SNB-75 CNS; -40.2% (active) in the assay on SNB-19 CNS; -79.6% (active) with U251 CNS; 23.9% in the assay with PC-3 prostate. Moreover, the growth in the assay with SK-MEL-5 melanoma was -97.9% (active); in the assay with UACC-62 melanoma it was -46.4% (active); in the assay on LOX IMVI melanoma, -72.4% (active); with SK-MEL-28 melanoma, 18.2%.

`COc1cc(NC(C)CCCN2C(=O)c3ccccc3C2=O)c2nccc(C)c2c1OC` (stereo not given): the growth in the assay with HCT-15 colon is 102%; with HT29 colon it was 107%; in the assay with SNB-75 CNS it was 102%; in the assay with SNB-19 CNS, 109%; with U251 CNS, 101%; in the assay on PC-3 prostate, 58.6%. The growth in the assay with SK-MEL-5 melanoma is 69.5%; in the assay on UACC-62 melanoma, 84%; with LOX IMVI melanoma, 82.8%; with SK-MEL-28 melanoma, 113%.

The values above are taken from PubChem BioAssay (NCI).
